Results filed as inconclusive are left out. Active and inactive are the calls of the source.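 Rule for the calls, unless noted: active = viability increase at or above a cutoff of the median across tested compounds plus 3 SD (cut at about 8.5% in these data, passing the limit was not always enough); inconclusive = some gains above the cutoff, reason not given; inactive = the rest.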
Columns and labels:
[1] = reducers of endogenous Her2 protein level, primary screen, SKBR3 breast tumor cells, AlphaScreen, ATP viability (AID 461;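 active = Her2 level under about 52% in both replicate screens, with viability over 70% of control, limit read from the data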;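 for Her2 level: lower value means less Her2 protein in the cells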;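 for viability: percent of carrier control wells set as 100% viability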); details: 18-24 h, measured here: SKBR3 viability, ATP luminescence, at 10 µM
[2] = target: Receptor tyrosine-protein kinase erbB-2 (Homo sapiens) (UniProt P04626); assay: as above; details: 18-24 h, at 10 µM, stronger effect = lower value
[3] = SK-BR-3 cell growth inhibitors, pilot screen, 24 h, human (AID 572;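 active = viability at or below 10% of carrier control in both of two separate runs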;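 note: compound exposure lasted between 18 and 24 h rather than exactly 24 h; 100% = carrier-treated control wells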); details: SK-BR-3 viability, CellTiter-Glo luminescence, at 10 µM, stronger effect = lower value
[4] = HUVEC growth inhibition – cell-based, human, primary screen (AID 575;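 active = viability at or below 30% in both replicate assays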;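 note: 100% = median of untreated cell wells with 0.1% DMSO on each plate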); details: HUVEC proliferation, CellTiter-Glo luminescence, 72 h; at 10 µM; stronger effect = lower value
[5] = growth inhibitors of H69AR lung tumor, primary screen, human, duplicate replicates (AID 580;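 active = viability at or under a set limit in both replicates, limit being median viability minus 3 SD, cut at about 48% in these data, passing the limit was not always enough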;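 note: 100% = mean luminescence of untreated wells and 0% = no signal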); details: H69AR lung tumor cells viability, ATP luminescence, 72 h; at 10 µM; stronger effect = lower value
[6] = reversal of MRP1-mediated doxorubicin resistance, pilot screen, H69AR cells, doxorubicin co-treatment (AID 601;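 active = viability loss from added drug above about 55%, and viability with drug at most 40%, in both replicates, limit read from the data, passing the limit was not always enough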); details: CellTiter-Glo, 72 h, at 10 µM; for differential viability (reversal): stronger effect = higher value
[7] = 384-well plate pilot, post-Golgi transport modulator project, inhibition of yeast transport mutant growth (AID 636; in the data active = inhibition above about 31%); details: absorbance 615 nm, about 18 h, stronger effect = higher value
[8] = growth suppression of yeast trafficking mutant, preliminary HTS, modulators of trafficking downstream of Golgi apparatus project, 1536-format plate, OD 615 nm (AID 637; in the data active = inhibition above about 30%); details: yeast transport mutant growth, absorbance 615 nm, 18 h; stronger effect = higher value
[9] = OD615 S. cerevisiae growth inhibition, permissive medium, pilot counter-assay, permissive growth control for S. cerevisiae lifespan shortening project (AID 705;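 active = growth inhibition above 25% in both replicates, a cutoff set 3 SD above the mean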); details: OD615, 24 h, at 10 µM, stronger effect = higher value
[10] = Restrictive medium S. cerevisiae growth inhibition, OD615, pilot screen of yeast lifespan reduction project, restrictive growth control (AID 706;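 active = growth inhibition above a set limit, 3 SD over mean compound inhibition, in both replicates, cut at about 43% in these data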;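 note: modified DeaD lifespan yeast strain shifted to restrictive glucose medium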); details: OD615, 48 h, at 10 µM, stronger effect = higher value
[11] = viability gain of MRP-1-high H69AR cells under doxorubicin, pilot screen, MRP-1 activator project, CellTiter-Glo, duplicate (AID 807); details: H69AR viability with doxorubicin, CellTiter-Glo luminescence; at 10 µM; stronger effect = higher value;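 note: compound pretreatment 18-22 h then 72 h combined with doxorubicin; 0% = doxorubicin alone and 100% = vehicle without doxorubicin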
[12] = growth suppression of beta-catenin knockout HCT116, pilot screen, human colon tumor cells (AID 823;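 active = cell viability at or below a set limit in both duplicate runs, the limit being the all-compound median minus 4 SD, cut at about 23% in these data, passing the limit was not always enough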;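 note: 0% = wells killed by 20 µM Hyamine and 100% = untreated DMSO cell wells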); details: CellTiter-Glo, 60 h, at 10 µM, stronger effect = lower value
[13] = growth suppression of PTEN-deleted HCT116, pilot screen, cell-based, HCT116 clonal line, CellTiter-Glo (AID 824;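 active = viability at or below 27.92% in each of two runs, the all-compound median minus 4 SD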;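 note: 0% = 20 µM Hyamine control and 100% = vehicle cell control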); details: 60 h, at 10 µM, stronger effect = lower value
[14] = inhibitors of the yeast RAM network, pilot screen, dse1pr::URA3 reporter, 5-FOA selection (AID 869;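 active = inhibition over a set limit, the all-compound mean plus 3 SD, in both replicate runs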;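 note: 0% = DMSO wells with no growth and 100% = 10 µM 1-NA-PP1 with full growth; RAM network block rescues cells from 5-FOA so hits raise OD615 growth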); details: S. cerevisiae dse1pr::URA3 5-FOA growth, OD615, 2 d; at 10 µM; stronger effect = higher value; strain carries analog-sensitive mutant Cbk1 kinase
[15] = RAM signaling pathway blockade in yeast – S. cerevisiae, Pdr1DBD-CYC8 efflux-inhibited sensitized strain, primary screen (AID 1298;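 active = RAM network inhibition above 8.4% in each of two replicates, 3 SD over the compound average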;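 note: 0% = DMSO untreated cells without growth and 100% = 10 µM 1-NA-PP1 full growth; higher means more yeast growth rescued from 5-FOA killing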); details: S. cerevisiae cbk1-as DSE1-URA3 strain, 5-FOA growth OD615, 2 d; at 50 µM; stronger effect = higher value
[16] = H69AR cells + 2 uM doxorubicin, measured here: viability with 2 uM doxorubicin, stronger effect = lower value
[17] = H69AR cells, compound alone cytotoxicity

Sequence of Receptor tyrosine-protein kinase erbB-2 (Homo sapiens) (P04626 whole entry, looked up): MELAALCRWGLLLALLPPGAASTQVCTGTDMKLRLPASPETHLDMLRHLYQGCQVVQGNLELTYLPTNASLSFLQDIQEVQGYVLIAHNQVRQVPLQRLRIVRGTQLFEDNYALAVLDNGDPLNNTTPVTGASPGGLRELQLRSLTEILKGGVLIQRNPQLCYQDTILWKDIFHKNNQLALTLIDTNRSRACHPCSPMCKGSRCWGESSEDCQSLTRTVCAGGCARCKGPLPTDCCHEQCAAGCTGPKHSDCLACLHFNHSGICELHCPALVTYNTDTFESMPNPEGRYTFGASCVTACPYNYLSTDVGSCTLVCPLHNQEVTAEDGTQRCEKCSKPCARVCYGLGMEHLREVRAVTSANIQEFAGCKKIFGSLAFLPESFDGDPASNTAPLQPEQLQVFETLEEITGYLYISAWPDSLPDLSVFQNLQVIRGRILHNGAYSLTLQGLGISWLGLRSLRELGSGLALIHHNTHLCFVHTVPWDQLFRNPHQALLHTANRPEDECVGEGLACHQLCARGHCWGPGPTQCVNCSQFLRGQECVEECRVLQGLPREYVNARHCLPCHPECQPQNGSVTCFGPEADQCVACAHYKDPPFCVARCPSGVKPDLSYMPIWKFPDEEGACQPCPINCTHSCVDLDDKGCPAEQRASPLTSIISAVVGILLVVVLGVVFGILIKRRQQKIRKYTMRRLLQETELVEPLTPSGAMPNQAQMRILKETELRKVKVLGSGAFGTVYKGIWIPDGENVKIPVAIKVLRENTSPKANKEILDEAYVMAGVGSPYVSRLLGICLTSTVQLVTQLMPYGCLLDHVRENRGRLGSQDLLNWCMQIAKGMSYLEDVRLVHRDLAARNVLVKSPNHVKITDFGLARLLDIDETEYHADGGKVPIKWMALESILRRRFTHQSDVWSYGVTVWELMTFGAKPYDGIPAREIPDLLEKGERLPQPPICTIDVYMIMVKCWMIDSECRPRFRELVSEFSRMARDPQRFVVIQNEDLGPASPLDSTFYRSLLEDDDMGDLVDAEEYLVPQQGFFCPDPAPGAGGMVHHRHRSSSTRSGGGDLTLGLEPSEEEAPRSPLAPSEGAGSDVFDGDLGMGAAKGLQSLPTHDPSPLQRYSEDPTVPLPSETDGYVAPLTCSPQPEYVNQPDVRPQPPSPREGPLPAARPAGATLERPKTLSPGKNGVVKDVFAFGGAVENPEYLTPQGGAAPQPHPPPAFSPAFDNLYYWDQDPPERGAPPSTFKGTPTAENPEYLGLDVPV

COCCn1c(=N)c(C(=O)NCCc2ccccc2)cc2c(=O)n3cccc(C)c3nc21
92.5%: viability [6, 17]
inactive: Her2 level [2] 69% | viability [3] 63.5% | viability [4] 86.6% | viability [5] 92.5% | differential viability (reversal) ([6]; H69AR cells + 2 uM doxorubicin) 15.7% | inhibition [7] -0.38% | inhibition [8] -8.83% | growth inhibition [9] 1.32% | growth inhibition [10] -10.6% | viability increase [11] -4.45% | viability [12] 66.8% | viability [13] 68.5% | inhibition [14] 0.64% | RAM network inhibition [15] 0.2%
76.8%: viability [6, 16]
63.5%: viability [1]

O=C(OCN1C(=O)c2ccccc2C1=O)C1CCCCC1
inactive: Her2 level [2] 97.5% | viability [3] 82% | viability [4] 87.3% | viability [5] 87.6% | differential viability (reversal) ([6]; H69AR cells + 2 uM doxorubicin) -12.9% | inhibition [7] 3.08% | inhibition [8] -7.17% | growth inhibition [9] 0.93% | growth inhibition [10] -9.12% | viability increase [11] -2.19% | viability [12] 90.2% | viability [13] 91% | inhibition [14] 1.03% | RAM network inhibition [15] 0.77%
100%: viability [6, 16]
82%: viability [1]
87.6%: viability [6, 17]

COC(=O)CSC1=NS(=O)(=O)c2ccccc21
active: growth inhibition [9] 94.3% | growth inhibition [10] 98.3%
inactive: Her2 level [2] 92% | viability [3] 143% | viability [4] 60% | viability [5] 62.6% | differential viability (reversal) ([6]; H69AR cells + 2 uM doxorubicin) -26.7% | inhibition [7] -7.43% | inhibition [8] -2.3% | viability increase [11] -0.32% | viability [12] 99.4% | viability [13] 96.4% | inhibition [14] -0.34% | RAM network inhibition [15] -1.77%
89.3%: viability [6, 16]
62.6%: viability [6, 17]
143%: viability [1]

Cc1cccc(OCc2nc(C#N)c(NCCN(C)C)o2)c1
84.8%: viability [6, 17]
87.3%: viability [6, 16]
97%: viability [1]
inactive: Her2 level [2] 81.5% | viability [3] 97% | viability [4] 79.7% | viability [5] 84.8% | differential viability (reversal) ([6]; H69AR cells + 2 uM doxorubicin) -2.44% | inhibition [7] -2.4% | inhibition [8] -2.46% | growth inhibition [9] -4.31% | growth inhibition [10] 1.57% | viability increase [11] -3.62% | viability [12] 102% | viability [13] 103% | inhibition [14] 0.445% | RAM network inhibition [15] 3.81%

O=C1CC(c2ccccc2)CC(O)=C1C=NCCN1CCOCC1 (stereo not drawn)
96.2%: viability [6, 16]
102%: viability [6, 17]
inactive: Her2 level [2] 85.5% | viability [3] 96.5% | viability [4] 85.7% | viability [5] 102% | differential viability (reversal) ([6]; H69AR cells + 2 uM doxorubicin) 5.44% | inhibition [7] -7.97% | inhibition [8] -1.48% | growth inhibition [9] -4.59% | growth inhibition [10] 9.74% | viability increase [11] 0.42% | viability [12] 94.7% | viability [13] 93.2% | inhibition [14] 1.16% | RAM network inhibition [15] -0.52%
96.5%: viability [1]

CC1=C(C(=O)OC(C)C)C(c2cccc(F)c2)n2ncnc2N1 (stereo not drawn)
90.7%: viability [6, 17]
inactive: Her2 level [2] 112% | viability [3] 103% | viability [4] 101% | viability [5] 90.7% | differential viability (reversal) ([6]; H69AR cells + 2 uM doxorubicin) -1.02% | inhibition [7] 0.27% | inhibition [8] 3.83% | growth inhibition [9] -7.79% | growth inhibition [10] -4.85% | viability increase [11] 0.62% | viability [12] 103% | viability [13] 100% | inhibition [14] 1.74% | RAM network inhibition [15] 5.32%
103%: viability [1]
91.7%: viability [6, 16]

CCCCN(C)Cc1c(O)ccc2c(-c3ccccc3)cc(=O)oc12
96.7%: viability [6, 17]
89%: viability [1]
inactive: Her2 level [2] 102% | viability [3] 89% | viability [4] 111% | viability [5] 96.7% | differential viability (reversal) ([6]; H69AR cells + 2 uM doxorubicin) 8.13% | inhibition [7] -2.7% | inhibition [8] 2.95% | growth inhibition [9] -4.28% | growth inhibition [10] 2.96% | viability increase [11] -2.64% | viability [12] 91% | viability [13] 93.6% | inhibition [14] 0.605% | RAM network inhibition [15] 1.89%
88.6%: viability [6, 16]

CCOC(=O)c1sc2nc(NC(=O)C(C)(C)C)sc2c1C
104%: viability [1]
inactive: Her2 level [2] 75.5% | viability [3] 104% | viability [4] 62.8% | viability [5] 79.3% | differential viability (reversal) ([6]; H69AR cells + 2 uM doxorubicin) 11.9% | inhibition [7] -3.73% | inhibition [8] -4.59% | growth inhibition [9] -1.74% | growth inhibition [10] 5.62% | viability increase [11] -4.43% | viability [12] 74.5% | viability [13] 74% | inhibition [14] -0.52% | RAM network inhibition [15] 3.13%
79.3%: viability [6, 17]
67.5%: viability [6, 16]

CCN(CCNC(=O)C1CCN(S(=O)(=O)c2cccc3cccnc23)CC1)c1ccccc1
inactive: Her2 level [2] 84.5% | viability [3] 87% | viability [4] 79.7% | viability [5] 98.3% | differential viability (reversal) ([6]; H69AR cells + 2 uM doxorubicin) -2.15% | inhibition [7] -1.33% | inhibition [8] 20.5% | growth inhibition [9] -5.29% | growth inhibition [10] 8.53% | viability increase [11] 1.51% | viability [12] 94.4% | viability [13] 82.9% | inhibition [14] 0.21% | RAM network inhibition [15] 5.91%
100%: viability [6, 16]
87%: viability [1]
98.3%: viability [6, 17]

Source: PubChem BioAssay
